Compounds with a hit are over-represented: about 28% of the library has one in this group of screens.
CYP2C9 inhib = human CYP2C9 inhibition; CYP2C9 Supersomes, luciferin-H conversion, luminescence; inhibition, % at 5 µM; 96,000 compounds, 20% hits;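 active = blocking of liver enzyme CYP2C9 beyond about 50% at 5 µM, limit read from the data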
Target sequence (P11712 whole entry, looked up): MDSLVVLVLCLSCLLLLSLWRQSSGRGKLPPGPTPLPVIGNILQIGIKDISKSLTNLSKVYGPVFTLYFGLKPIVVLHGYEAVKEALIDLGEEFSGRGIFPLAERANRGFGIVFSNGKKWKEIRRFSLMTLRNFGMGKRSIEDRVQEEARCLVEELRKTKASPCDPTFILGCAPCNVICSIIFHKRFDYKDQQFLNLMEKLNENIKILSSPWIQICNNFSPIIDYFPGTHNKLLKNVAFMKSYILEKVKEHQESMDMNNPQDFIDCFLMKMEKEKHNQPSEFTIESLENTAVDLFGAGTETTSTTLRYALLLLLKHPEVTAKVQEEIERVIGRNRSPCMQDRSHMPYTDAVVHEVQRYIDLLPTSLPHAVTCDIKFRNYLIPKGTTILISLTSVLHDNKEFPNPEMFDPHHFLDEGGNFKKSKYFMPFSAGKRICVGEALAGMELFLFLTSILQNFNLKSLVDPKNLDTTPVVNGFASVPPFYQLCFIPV
PTK2B oligo ant = blocks oligomerization of human Pyk2 in cells; Q293 cells, Pyk2 FERM NanoBiT luminescence; hits give low values; z-score (the deposit names both 25 µM and 10 µM); 99,000 compounds, 0.83% hits; AID 1347419;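 active = Z-score of -3 or lower, scaled per plate to the spread of control and sample wells; inactive = z-score above -3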;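 note: negative z-score means lost luminescence so less FERM oligomerization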
CYP2C19 act = increases human CYP2C19 enzyme activity | P33261 | activation factor at 5 µM | 96,000 tested, under 10 active | recombinant CYP2C19, luciferin-H EGE luminescence; hits give high values; 0 = fully inhibited enzyme, 1 = untreated enzyme | AID 1025;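 active = activation factor of at least 2 at 5 µM in the primary screen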;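 note: 0 = wells with 2.5 mM tranylcypromine and 1 = vehicle-only wells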
CYP2C19 inh = blocks human cytochrome P450 2C19 | CYP2C19 Supersomes, luciferin-H EGE luminescence, 30 min | inhibition, % at 5 µM | 96,000 compounds, 21% hits | AID 778;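 active = CYP2C19 inhibition above a set limit at 5 µM in the primary screen, cut at about 50% in these data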;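 note: plate controls were negative control wells for no effect and 2.5 mM tranylcypromine positive control for full effect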
CYP2C9 activ = CYP2C9 (human) activation; 96,000 compounds, 1.4% hits; activation factor at 5 µM; P11712; AID 1024; recombinant CYP2C9, luciferin-H conversion, luminescence; hits give high values; factor 1 = untreated enzyme, 0 = blocked;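 active = activation factor of 2 or more for CYP2C9 at a 5 µM dose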;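 note: 0 = sulfaphenazole-blocked wells and 1 = vehicle-only wells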
* marks the source's active call; other numbers are inactive results; · = not tested or not shown.

SMILES | CYP2C9 inhib | PTK2B oligo ant | CYP2C19 act | CYP2C19 inh | CYP2C9 activ
CC(=O)Nc1cccc(OCC(=O)NS(=O)(=O)c2ccc(Cl)cc2)c1 | 45.6 | 0.11 | 1 | -4.9 | 0.5
O=C(CC1Oc2ccc(Cl)cc2NC1=O)NC1CCCCCC1 (stereo not drawn) | -27.4 | · | 1 | 1.0 | 1.3
COc1cccc(NCc2cc3c(C(C)(C)C)nn(-c4ccccc4)c3[nH]c2=O)c1 | 81.6* | -1.78 | 0.7 | 27.6 | 0.2
COc1ccc(C2(C(=O)NCc3ccco3)CCCC2)cc1OC | -2.8 | 0.56 | 0.8 | 23.3 | 1
CCn1c(-c2ccc3[nH]c(C)c(C)c3c2)n[nH]c1=S | 89.7* | -0.96 | 0.2 | 77.7* | 0.1
O=C(CCC(=O)N(Cc1ccco1)C(C(=O)NC1CCCC1)c1ccncc1)Nc1cccnc1 (stereo not drawn) | 60.6* | 2.37 | 0.3 | 75.0* | 0.4
CCCOc1ccc(OCCNC2CCCC2)cc1 | -8.3 | 0.7 | 1.1 | -13.0 | 1.1
CC(C)c1c(C#N)c(N)nc(SCC(=O)c2cc3ccccc3oc2=O)c1C#N | 92.5* | -1.41 | 0.9 | 6.8 | 0.1
COCCNCCOCCOc1ccc(Cl)c(C)c1 | -3.6 | 0.47 | 0.7 | 32.1 | 1
CCOC(=O)C1=C(CN2CCSCC2)NC(=O)NC1c1cc(C)ccc1C (stereo not drawn) | 55.5* | -2.15 | 0.6 | 37.8 | 0.4
COc1cccc2cc(-c3nnc(SCC(=O)NCc4ccccc4)n3C)oc12 | 28.1 | -0.52 | 0.9 | 14.0 | 0.7
CN1C(=O)C2(NCCc3c2[nH]c2ccccc32)c2ccccc21 (stereo not drawn) | 14.6 | -0.13 | 0.2 | 81.3* | 0.9
O=C(O)CC1SC(=Nc2ccccc2)N(c2ccccc2)C1=O (stereo not drawn) | -16.7 | 0.1 | 1 | -1.2 | 1.2
Cc1ccc(OCCNC(=O)C2CC(=O)N(c3ccc(C)cc3)C2)cc1 (stereo not drawn) | 5.2 | 0.53 | 0.6 | 37.2 | 0.9
Cc1ccnc(N2CCC(C(=O)NCc3ccc4c(c3)OCO4)CC2)n1 | 66.5* | -0.66 | 0.6 | 44.8 | 0.3
O=[N+]([O-])c1ccc(S(=O)(=O)CC2CSc3nc4ccccc4n32)cc1 (stereo not drawn) | · | 0.51 | · | · | ·
CC(=O)NCC1=C(NC(C)=O)C2CC1C(C)(C)C2C (stereo not drawn) | 11.2 | · | 0.9 | 8.9 | 0.9
CCCCNc1cc(=O)n(C)c(=O)[nH]1 | 5.8 | · | 0.9 | 5.1 | 0.9
CCOC(=O)N1CCN(Cc2nc3c(c(=O)n(C)c(=O)n3C)n2Cc2cccc(C)c2)CC1 | 67.4* | 0.76 | 0.1 | 85.6* | 0.3
O=[N+]([O-])c1cc2c(cc1/C=N/Nc1nc(Nc3ccccc3)nc(N3CCCCC3)n1)OCO2 | · | -2.38 | · | · | ·
O=C(NC1CC1)c1cc(=O)c2ccccc2o1 | 2.2 | -0.24 | 0.9 | 13.1 | 1
CC(=O)c1ccc(NS(=O)(=O)Cc2ccc(Cl)cc2)cc1 | 76.8* | 0.53 | 0.3 | 74.3* | 0.2
Cc1ccc(S(=O)(=O)N2CCC(C(=O)Nc3nnc(C45CC6CC(CC(C6)C4)C5)s3)CC2)cc1 | -5.0 | · | 0.9 | 14.0 | 1.1
CCOC(=O)c1sc(NS(=O)(=O)c2ccccc2)nc1C | 81.0* | -0.07 | 0.7 | 27.8 | 0.2
COc1ccccc1C(=O)N/C(N)=N/c1nc2ccccc2o1 | 1.3 | -0.65 | 0.9 | 5.6 | 1
SMILES | CYP2C9 inhib | PTK2B oligo ant | CYP2C19 act | CYP2C19 inh | CYP2C9 activ
Cc1cccc(OCCn2nc(C(=O)O)c3ccccc3c2=O)c1 | 68.4* | 0.73 | 0.3 | 71.6* | 0.3
CC(C)CC(=O)Nc1nc(=S)ss1 | 68.6* | 1.18 | 0.6 | 42.6 | 0.3
Cc1ccc(CNC(=O)CCCn2c(=O)c3ccccc3n(CC(=O)NC3CCCC3)c2=O)cc1 | 75.0* | 0.08 | 0.7 | 30.8 | 0.3
Cc1cc(C(=O)OCC(=O)Nc2cc(C)on2)c2ccccc2n1 | 21.2 | -0.18 | 0.4 | 55.9* | 0.8
COC(=O)c1ccc(S(=O)(=O)c2ccccc2)c(N)c1 | 70.4* | -0.54 | 0.1 | 94.2* | 0.3
COc1ccc(C(=O)Nc2nnc(C(F)(F)F)s2)cc1 | 75.0* | -1.01 | 0.9 | 6.3 | 0.3
Cc1ccc(S(=O)(=O)NC(=O)c2cccn2C)cc1 | 6.4 | 0.28 | 1.1 | -13.0 | 0.9
CCCCN(CC)S(=O)(=O)N1CCC(C(=O)NCc2ccc(F)cc2)CC1 | 47.1 | 0.07 | 0.4 | 57.9* | 0.5
CC1(C)CC(=O)c2cnc(NC(=O)CCc3ccccc3)nc2C1 | 24.8 | 1.5 | 0.9 | 9.4 | 0.8
Cc1c(C(=O)NC2CCCCC2)oc2c1C(=O)CC(C)(C)C2 | 19.7 | 1.37 | 0.8 | 16.0 | 0.8
COc1ccc(N(CC(=O)N2c3ccccc3CC2C)S(=O)(=O)c2c(C)noc2C)cc1 (stereo not drawn) | 92.5* | -1.68 | 0.1 | 88.1* | 0.1
Cc1cc(NC(=O)c2cccs2)n(-c2ccccc2)n1 | 35.7 | 0.26 | 0.3 | 70.2* | 0.6
CCN(CCCNC(=O)C1CCCN(S(=O)(=O)CC)C1)c1cccc(C)c1 (stereo not drawn) | -23.4 | 1.83 | 1 | 2.2 | 1.2
CCOc1nc(-c2ccccc2Cl)ccc1C#N | 22.7 | -0.63 | 0.8 | 19.3 | 0.8
CC(C)=CCC/C(C)=C/C=N/NC(=O)c1ccc([N+](=O)[O-])cc1 | · | -0.47 | · | · | ·
CC1=C(C(=O)OC(C)C)C(c2c(O)ccc3ccccc23)NC(=O)N1 (stereo not drawn) | 6.5 | · | 0.1 | 86.4* | 0.9
CCN(C(=O)CCS(=O)(=O)c1ccc(Br)cc1)c1ccc2c(c1)OCO2 | 6.1 | -0.73 | 0.3 | 67.0* | 0.9
CC1Cc2ccccc2N1C(=O)c1cnc2sccn2c1=O (stereo not drawn) | -18.7 | · | 1.1 | -12.2 | 1.2
Cn1c(=O)n(Cc2ccccc2)c2ccccc21 | 2.6 | -0.16 | 0.8 | 18.6 | 1
COc1ccc(CNC(=O)CCCOc2cc(=O)n(C)c3ccccc23)cc1 | 77.6* | 1.64 | 0.1 | 91.7* | 0.2
CC(=O)NC1CC2CCC(C1)N2Cc1ccc(C)cc1 (stereo not drawn) | -0.8 | 0.33 | 0.5 | 54.4* | 1
CCOC(=O)Cn1nnnc1CN(Cc1ccc(OC)cc1)Cc1cc2cc(CC)ccc2[nH]c1=O | 95.2* | 0.44 | 0 | 97.1* | 0
O=C(CSc1nc2ccccc2s1)N1CCOCC1 | 25.9 | 2.41 | 0.2 | 78.3* | 0.7
CCOC(=O)CSc1nnc2n1C(C)(C)Cc1ccccc1-2 | · | -0.51 | · | · | ·
COc1ccccc1N1CCN(C(=O)COc2ccc(Cl)cc2)CC1 | 51.8* | 0.24 | 0.2 | 80.5* | 0.5
COc1ccc(S(=O)(=O)N2CCN(C(=O)NC3CCCCC3)CC2)cc1OC | -54.7 | 1.27 | 0.9 | 5.3 | 1.5
O=c1oc(-c2cccs2)nc2sc3c(c12)CCCC3 | 63.5* | -0.85 | 0.8 | 20.1 | 0.4
